Over roughly 68,000 sequences, “fluorescence intensity (a.u.)” has its median near 9,100; the highest 2% begin near 16,000. This is one part of a sample in which the highest values are shown more often than they occur.

Chain of OsWRKY34 (Q0JBA9 entry or part of it): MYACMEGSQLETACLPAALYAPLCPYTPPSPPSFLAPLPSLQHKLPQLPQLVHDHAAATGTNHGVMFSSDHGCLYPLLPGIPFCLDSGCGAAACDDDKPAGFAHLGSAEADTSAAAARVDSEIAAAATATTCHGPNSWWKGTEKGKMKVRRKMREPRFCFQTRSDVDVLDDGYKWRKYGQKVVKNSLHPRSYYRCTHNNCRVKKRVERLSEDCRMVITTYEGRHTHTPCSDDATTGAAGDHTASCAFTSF

The experiment has as its target OsWRKY34 (Oryza sativa, UniProt Q0JBA9 1-250). The experiment in a line: protein-binding microarray (RPBM); PBS, 2% BSA, 51.3 ng/ul salmon testes DNA, 50 uM zinc acetate, 200 nM TF, 25 C, 1 h; high values mean tight binding. As to conditions: protein: recombinant; tags: N-terminal polyhistidine and DsRed monomer fusion (pET32a); label: CyDye5-dUTP incorporated in the synthesized complementary strand; 3' TTTTT single-stranded linker to array surface; dsDNA, one strand shown. The essentials:
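Transcription factors were each fused at the N-terminus to a polyhistidine tag plus DsRed and expressed in E. coli BL21-CodonPlus before Ni–NTA purification. Binding to a double-stranded custom Agilent array was carried out with 200 nM protein at 25 °C for 1 h in PBS, 2% BSA, salmon testes DNA and 50 µM zinc acetate. The binding signal is per-feature fluorescence intensity, in arbitrary units, on an Axon 4000B scanner.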
“TAAGACGTTTTGACTTTTTTTTTTCCTATTTAAACCTTTTCGGAGTCACCTAGTGCAG”: the binding signal is 13500 fluorescence intensity (a.u.).
Then “CCAACCGCCGCGCCGCTTCGCTGTCTTCACCGTGCCGCTCCGGAGTCACCTAGTGCAG”, with 8620 fluorescence intensity (a.u.).
The same measure for “TTTGCACTGGTTTTGTAAGTTGGGGATGTATTGTATGAGGCGGAGTCACCTAGTGCAG”: 9560 fluorescence intensity (a.u.).
The same measure for “TGAGGTTTTGGGTTCTTGGGCACTTCTTGTTCTAGCCAAGCGGAGTCACCTAGTGCAG”: 9900 fluorescence intensity (a.u.); for “GCTTCCGCCGCCGCGTCTTCTCGCCCTCGACTCCGCTCTCCGGAGTCACCTAGTGCAG”: 14700 fluorescence intensity (a.u.); for “GATTTTTCTTTACATGTTCTTTTTCATCGATCTTTTGAGACGGAGTCACCTAGTGCAG”: 9460 fluorescence intensity (a.u.).
Take “TTGCATTTGAAGACATGTAGTGTGTAGGGTGGGTTCTATTCGGAGTCACCTAGTGCAG”: the binding signal is 13500 fluorescence intensity (a.u.).
On to “TTATGCATCGATATATACCACATGTCAACCGATGAATTCACGGAGTCACCTAGTGCAG”, for which the binding signal is 9490 fluorescence intensity (a.u.).
The same measure for “GTGGACTTTTTTCCTTCTCCTTTTCCTTTGTGTTGTTTCGCGGAGTCACCTAGTGCAG”: 8860 fluorescence intensity (a.u.); for “GCTGCCCCTTGTACTTACTTCTATCATCTTTCTTCCCACACGGAGTCACCTAGTGCAG”: 8880 fluorescence intensity (a.u.); for “ATGTTTGACGCCGTTGATATTTTAGCACATGTTTGACTGTCGGAGTCACCTAGTGCAG”: 11400 fluorescence intensity (a.u.).
Consider “GCTGTAGAAATTTCTCCTTCTTTGTTAAATGTATGTCTTTCGGAGTCACCTAGTGCAG”, for which the binding signal is 9540 fluorescence intensity (a.u.).
Take “ACTTTGTCCACCCATTTTGTGTTGTCTCGTTGTTTCTATTCGGAGTCACCTAGTGCAG”: the binding signal is 17000 fluorescence intensity (a.u.).
For the sequence “ACTTTGTCACTTGACTTATTCTCTGGCCGTGCGTATAAATCGGAGTCACCTAGTGCAG”, the binding signal was 8150 fluorescence intensity (a.u.).
The same measure for “GCCATATTATTTTTCCTTTGTCCTAATTAATGTTAGAAATCGGAGTCACCTAGTGCAG”: 9440 fluorescence intensity (a.u.).
As for “GTAGGCTTTTGTTTCGGGTGGGATAATATCTTGGGGAAAGCGGAGTCACCTAGTGCAG”, the binding signal is 20700 fluorescence intensity (a.u.).
On to “AGCAGTTAACCCACCGTACAACAAAATCAATCAGTTTCTTCGGAGTCACCTAGTGCAG”, for which the binding signal was 8270 fluorescence intensity (a.u.).
Take “CACATATTGATCTATTCTACTAAATTTTTTTTATGACTTTCGGAGTCACCTAGTGCAG”: the binding signal is 8630 fluorescence intensity (a.u.).
The same measure for “GCCTCGTTTCCATCTCCGCCGCGCTCGCCGCGTTCACACTCGGAGTCACCTAGTGCAG”: 11400 fluorescence intensity (a.u.); for “GAAATATCAACAACCCTATAAAAAAAGTCAACCCATGTACCGGAGTCACCTAGTGCAG”: 9120 fluorescence intensity (a.u.); for “GAGGAGGAGGAGGAGGAGGAGGAGGATGCGGGTGGTGGTGCGGAGTCACCTAGTGCAG”: 10500 fluorescence intensity (a.u.).
As for “ACGACCCCTCCAACACATTTCCCTCGCGTCTCGTTGCGATCGGAGTCACCTAGTGCAG”, the binding signal is 8480 fluorescence intensity (a.u.).
Turning to “TTCTTATTTGCAAGTATACTGTTTTGCTTTTCTCTCTAATCGGAGTCACCTAGTGCAG”, the binding signal was 9690 fluorescence intensity (a.u.).
Regarding “CGCCGCTGCCGTTGACCGTGTTCCGGCACTTCTTCACGACCGGAGTCACCTAGTGCAG”, the binding signal was 17400 fluorescence intensity (a.u.).
Regarding “ACACCGTTGACTTTTTAGCACGTGTTTGACCGTTCACCTTCGGAGTCACCTAGTGCAG”, the binding signal is 26900 fluorescence intensity (a.u.).
As for “GGGTTGATGTGTGGTGAAGGGTAGGTAATTTGTAGGAGTACGGAGTCACCTAGTGCAG”, the binding signal was 10800 fluorescence intensity (a.u.).
With “GATTATTTGCTTTACGGTTTTTTAAAAAAATTTCTTCATACGGAGTCACCTAGTGCAG”, the binding signal is 9590 fluorescence intensity (a.u.).
With “CTCAACCTCTCGGTCGTCGGCCTCGTCCTCCGGGCCGGCACGGAGTCACCTAGTGCAG”, the binding signal was 12000 fluorescence intensity (a.u.).
For the sequence “GTCACCTTTTCTTTTATCAACATTCATTTGTTTTATTACTCGGAGTCACCTAGTGCAG”, the binding signal was 8270 fluorescence intensity (a.u.).
As for “CCCCACATCTTTTGCTAGCATGCCCCTACCCATTCATATTCGGAGTCACCTAGTGCAG”, the binding signal was 10500 ± 300 fluorescence intensity (a.u.).
Then “TTTCTTCATTTCATGATTGTATATTCTGGTGTTTTTGTGGCGGAGTCACCTAGTGCAG”, with 9250 fluorescence intensity (a.u.); and “CCGCGCATTTTTTTGGTTCGAAATTCCTTTGCTAAGCAAACGGAGTCACCTAGTGCAG”, with 8380 fluorescence intensity (a.u.).
Take “GTTGACTTTTTGATTAACGTTTGACCATTCGTTTTATTCACGGAGTCACCTAGTGCAG”: the binding signal was 9480 fluorescence intensity (a.u.).
In the case of “CACACCACACACTGATGCAACGGCACTTAAGCGCACGAAGCGGAGTCACCTAGTGCAG”, the binding signal is 8060 fluorescence intensity (a.u.).
“GGCGCCGGCGCTAGCGCCCACGTCGGGGTTGGGGTTGGGGCGGAGTCACCTAGTGCAG”: the binding signal was 16600 fluorescence intensity (a.u.).
Turning to “GGAGGGTTAGATCACCAGGGGCGGGTTGATGCAAAAAATTCGGAGTCACCTAGTGCAG”, the binding signal was 17000 fluorescence intensity (a.u.).
As for “ACAATGTGACCCTATGTACAATTTACTCATATATTTTTATCGGAGTCACCTAGTGCAG”, the binding signal is 9570 fluorescence intensity (a.u.).
With “TACCGGTTAAAACGCCCAAGTCAGTGGCTCTCGTCCTCCTCGGAGTCACCTAGTGCAG”, the binding signal was 8860 fluorescence intensity (a.u.).
As to “CCGTTGACTTTTTAGTACGTGTTTGACCATTCGTCTTATTCGGAGTCACCTAGTGCAG”, the binding signal was 32300 ± 947 fluorescence intensity (a.u.).
Consider “GTTACCGAAGTTTTACTTTATACCATATGTACTCTATCTACGGAGTCACCTAGTGCAG”, for which the binding signal was 8060 fluorescence intensity (a.u.).
Consider “AAATATTTGACGCCGTTGACTTTCTTAAACATGTTTAACTCGGAGTCACCTAGTGCAG”, for which the binding signal is 15700 fluorescence intensity (a.u.).
Then “CCACCTGCCAGCCTGTACCCACCCCTCCCTACTGTTATACCGGAGTCACCTAGTGCAG”, with 8640 fluorescence intensity (a.u.).

For the origin of these results see article PMC7819943, “Rice protein-binding microarrays: a tool to detect cis-acting elements near promoter regions in rice”.
